From PubChem
Sampled rows, rich in hits. Any-hit rate of the full collection: about 31%.
CYP2C19 inhib: blockers of cytochrome P450 2C19 activity – biochemical, luminescence, ADME assay, primary screen; AID 778, 2007; CYP2C19 Supersomes, luciferin-H EGE luminescence, 30 min; P33261; hit rate 21% among 96,000; inhibition, % at 5 µM;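 active = CYP2C19 inhibition above a set limit at 5 µM in the primary screen, cut at about 50% in these data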;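 note: plate controls were negative control wells for no effect and 2.5 mM tranylcypromine positive control for full effect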
Target sequence (P33261 whole entry, looked up): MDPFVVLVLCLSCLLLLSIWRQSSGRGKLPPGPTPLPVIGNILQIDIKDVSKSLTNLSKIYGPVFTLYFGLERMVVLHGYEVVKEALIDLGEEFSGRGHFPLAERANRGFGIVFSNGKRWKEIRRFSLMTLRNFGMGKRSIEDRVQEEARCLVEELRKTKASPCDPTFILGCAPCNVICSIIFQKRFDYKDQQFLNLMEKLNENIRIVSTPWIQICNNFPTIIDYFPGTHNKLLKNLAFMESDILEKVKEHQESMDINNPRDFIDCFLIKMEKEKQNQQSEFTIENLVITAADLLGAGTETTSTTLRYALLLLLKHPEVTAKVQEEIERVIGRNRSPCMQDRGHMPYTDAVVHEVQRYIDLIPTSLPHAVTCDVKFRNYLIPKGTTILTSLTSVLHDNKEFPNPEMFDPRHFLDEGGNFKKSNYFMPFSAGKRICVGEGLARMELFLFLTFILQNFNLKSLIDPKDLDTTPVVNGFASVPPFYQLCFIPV
CYP2C9 activ: human CYP2C9 activators, primary screen, biochemical, luminescence. Cytochrome P450 2C9 (Homo sapiens), P11712. recombinant CYP2C9, luciferin-H conversion; active compounds read high; factor 1 = untreated enzyme, 0 = blocked. activation factor at 5 µM. hit rate 1.4% among 96,000. AID 1024, 2008;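 active = activation factor of 2 or more for CYP2C9 at a 5 µM dose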;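 note: 0 = sulfaphenazole-blocked wells and 1 = vehicle-only wells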
CYP2C19 act: human CYP2C19 activators, primary screen, biochemical, luminescence; recombinant CYP2C19, luciferin-H EGE luminescence; active compounds read high; 0 = fully inhibited enzyme, 1 = untreated enzyme; activation factor at 5 µM; Cytochrome P450 2C19 (Homo sapiens), P33261; 96,000 tested, under 10 active;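 active = activation factor of at least 2 at 5 µM in the primary screen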;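 note: 0 = wells with 2.5 mM tranylcypromine and 1 = vehicle-only wells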
CYP2C9 inh: blockers of cytochrome P450 2C9 activity – biochemical, luminescence, ADME assay, primary screen. CYP2C9 Supersomes, luciferin-H conversion. inhibition, % at 5 µM. hit rate 20% among 96,000. AID 777, 2007;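 active = blocking of liver enzyme CYP2C9 beyond about 50% at 5 µM, limit read from the data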
PLAP activator: PLAP enzyme activators, biochemical, luminescence, HTS | Alkaline phosphatase, placental type (Homo sapiens), P05187 | purified PLAP enzyme, luminescent substrate read-out; active compounds read high | activation fold at 20 µM | hit rate 1.2% among 96,000 | AID 696, 2007; in the data active = activation fold above about 2
Numbers without * were called inactive; . = no result shown.

SMILES | CYP2C19 inhib | CYP2C9 activ | CYP2C19 act | CYP2C9 inh | PLAP activator
COc1ccccc1N1CCN(C(=O)COc2ccc(C)cc2Br)CC1 | 49.8 | 0.9 | 0.5 | 9.0 | 1.3
N#C/C(=C\c1cc([N+](=O)[O-])c(N2CCOCC2)cc1N1CCOCC1)c1nc2ccccc2[nH]1 | 90.8* | 0 | 0.1 | 96.7* | 0.8
Cc1cc(C)cc(NC(=O)CSc2nnc(-c3ccccc3)n2N)c1 | 7.0 | 1 | 0.9 | -3.3 | 1.1
O=C(CN1CCOCC1)NC1C2CC3CC(C2)CC1C3 (stereo not given) | -8.4 | 1.1 | 1.1 | -9.9 | 1.1
N#CC1=C2C=CC=CN2CC1=O | -7.4 | 0.9 | 1.1 | 10.4 | 1.1
CC(C)(C)c1cc(C(c2cccnc2)N2CCN(CCO)CC2)cc(C(C)(C)C)c1O (stereo not given) | 79.9* | 0 | 0.2 | 96.0* | 1.3
Cc1c(C(=O)N2CCN(Cc3ccccc3)CC2)sc2ncnc(N3CCOCC3)c12 | 54.7* | 0.7 | 0.5 | 32.3 | 1.5
N#C/C(=C\c1ccc(F)cc1)c1n[nH]c(Cn2cncn2)n1 | 48.7 | 0.4 | 0.5 | 58.4* | 1.3
O=C(NCCN1C(=O)C2C3C=CC(C3)C2C1=O)NCc1ccccc1 (stereo not given) | 11.8 | 0.9 | 0.9 | 10.8 | 1
O=C(c1cccs1)c1coc2ccc(O)c(CN(CCO)CCO)c12 | 26.0 | 1 | 0.7 | -0.1 | 2.4*
CC1CCCCN1C(=O)Cn1cc(C(=O)c2ccco2)c2ccccc21 (stereo not given) | 83.3* | 0.3 | 0.2 | 68.5* | 1.5
O=C(Nc1ccc2c(c1)OCCO2)C1CCCN(S(=O)(=O)c2cccs2)C1 (stereo not given) | 41.5 | 0.5 | 0.6 | 46.6 | 0.9
CC1(C(=O)NC2CCCCC2)CCC(=O)N1Cc1cccs1 (stereo not given) | 17.6 | 1.5 | 0.8 | -45.8 | 1.1
O=C(c1cn(-c2ccccc2)nc1-c1cccs1)N(CCO)Cc1ccccc1 | 75.1* | 0.3 | 0.2 | 68.8* | 1.7
C=CCn1c(SCC(=O)O)nnc1-c1ccc(C(C)(C)C)cc1 | -6.0 | 1 | 1.1 | -4.9 | 1
CCOc1cc2[nH]c(=S)n(CCC(=O)NCc3ccc(OC)cc3)c(=O)c2cc1OCC | 3.0 | 0.3 | 1 | 73.2* | 1.5
Cc1nn(Cc2ccc(Br)cc2)c(C)c1NC(=O)c1nn(C)cc1Cl | 43.1 | 0.4 | 0.6 | 60.9* | 1.3
COc1ccc(NC(=O)C2CC2)cc1NS(=O)(=O)c1ccc(F)cc1 | 58.4* | 1 | 0.4 | 2.9 | 1.2
COc1ccc(C=O)cc1COc1ccc(Cl)cc1[N+](=O)[O-] | 13.5 | 0.9 | 0.9 | 14.7 | 0.8
CCCn1c(O)c2ccc(C(=O)N=NC(=O)c3cccnc3)cc2c1O | -22.8 | 1.2 | 1.2 | -18.3 | 1.2
CCNC(=O)c1ccc(NS(=O)(=O)c2ccccc2)cc1 | 30.2 | 0.7 | 0.7 | 31.1 | 1
CCOc1cc(C(=O)N2CCOCC2)ccc1OCc1ccccc1 | -3.4 | 0.9 | 1 | 5.6 | 1.5
CC(C)CNC(=O)COc1ncnc2ccccc12 | -1.3 | 0.8 | 1 | 19.1 | 1
O=C(CN1C(=O)c2ccccc2C1=O)Nc1sc2c(c1C(=O)NCC1CCCO1)CCC2 (stereo not given) | -9.4 | 0.9 | 1.1 | 7.9 | 1
Cc1ccc(CNC(=O)c2cccc(OCc3c(C)noc3C)c2)cc1 | 57.5* | 0.7 | 0.4 | 29.4 | 1.1
SMILES | CYP2C19 inhib | CYP2C9 activ | CYP2C19 act | CYP2C9 inh | PLAP activator
Cc1nn2c3c(cnc2c1-c1ccc(Cl)cc1)C(=O)CC(c1ccco1)C3 (stereo not given) | -19.6 | 1.4 | 1.2 | -36.8 | 1.1
c1ccc(N2CCN(c3nnnn3-c3ccccc3)CC2)cc1 | 99.8* | 0.1 | 0 | 93.2* | 1.2
O=C(CSc1nc(-c2ccccc2)cc(=O)[nH]1)N1CCOCC1 | -3.8 | 1 | 1 | -0.8 | 1.1
Nn1c(SCC(=O)Nc2ccc(F)cc2)nnc1C1CCCCC1 | -2.4 | 1 | 1 | 4.6 | 0.7
COc1ccc(F)cc1S(=O)(=O)Nc1ccc2c(c1)OCCO2 | 34.1 | 0.9 | 0.7 | 7.3 | 0.9
CCOc1ccc2[nH]c(=O)c(C(c3nnnn3Cc3ccco3)N3CCC(C)CC3)cc2c1 (stereo not given) | 61.8* | 0.6 | 0.4 | 39.5 | 1.1
Cc1n[nH]c(C)c1Sc1ccccc1N=Cc1cc([N+](=O)[O-])ccc1O | 24.8 | 0.3 | 0.8 | 74.0* | 1.4
O=C(CCc1nc2ccccc2[nH]1)Nc1ccccc1 | 62.3* | 0.7 | 0.4 | 32.8 | 0.9
CCOc1cc(/C=C2/C(=N)N3OC(C)=CC3=NC2=O)ccc1OCCOc1ccccc1 | 41.3 | 0.4 | 0.6 | 61.7* | 1
O=C(Nc1ncnc2sc3c(c12)CCC3)c1ccco1 | 43.5 | 2.4* | 0.6 | -139.0 | 0.7
Cc1noc(C)c1S(=O)(=O)N1CCCC(C(=O)NCCc2ccc(Cl)cc2)C1 (stereo not given) | 69.4* | 0.6 | 0.3 | 43.7 | 0.8
Cc1cc(-c2nn3c(-c4ccccc4)nnc3s2)c2ccccc2n1 | 79.1* | 0.7 | 0.2 | 31.9 | 1
CC1=CC(C)(C)NC(=S)N1c1cccc(C)c1 | 43.5 | 0.9 | 0.6 | 6.5 | 1
Cc1nn(CC(=O)N2CCN(Cc3ccccc3)CC2)c(=O)c2ccccc12 | 74.9* | 1.1 | 0.3 | -12.6 | 1.6
CC1=CC(c2ccc(Cl)cc2)n2nc(NS(=O)(=O)c3ccc(C)cc3)nc2N1 (stereo not given) | -19.4 | 0.3 | 1.2 | 70.5* | 1.5
O=C(CCCNS(=O)(=O)c1cccs1)N1CCc2ccccc2C1 | 55.3* | 1.6 | 0.4 | -61.8 | 1.1
Cn1c(=O)[nH]c(=O)c2c1nc(SCCN1CCCCC1)n2CCCc1ccccc1 | 13.3 | 0.6 | 0.9 | 39.2 | 1.7
O=S(=O)(NCCOCC(F)(F)F)c1ccc2oc3ccccc3c2c1 | . | . | . | . | 1
O=C(NC1CCCC1)C(c1ccco1)N(Cc1ccccc1)C(=O)c1csnn1 (stereo not given) | 71.1* | 0.7 | 0.3 | 29.5 | 0.8
C=CCOc1ccc(Cl)cc1C(=O)O | -12.9 | 1.1 | 1.1 | -6.9 | 1.1
Cc1ccc(S(=O)(=O)c2nc(NCc3ccc4c(c3)OCO4)sc2Cl)cc1 | 5.0 | 1 | 0.9 | -2.5 | 0.9
O=C(CN1CCCCCC1)Nc1ccc(Br)cc1 | 93.2* | 0.9 | 0.1 | 8.7 | 0.7
COC(=O)CSc1nnc(-c2ccccc2O)n1-c1ccc(C)cc1 | 56.8* | 0.6 | 0.4 | 37.2 | 1.7
CC(C)C1Cc2[nH]c(=O)c(C(=O)O)cc2CO1 (stereo not given) | -14.9 | 0.8 | 1.1 | 20.6 | 1
O=C(Cn1c(NCCO)nc2ccccc21)c1ccc(Cl)cc1 | 7.7 | 1 | 0.9 | 4.7 | 1
